High-throughput results from PubChem BioAssay.
Shown are actives, neighbours in structure and some others; about 32% of the full set was active somewhere.
PostGolgi yeast – growth inhibition of a yeast mutant, post-Golgi transport screen; post-Golgi transport phenotypic cell assay; inhibition, % at 10 µM; actives 0.9% (n = 98,000); AID 739;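 further: yeast cells grown in 1536-well plates; yeast grown about 18 h at 30C before absorbance read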
CYP2C19 inh – blocks human cytochrome P450 2C19; CYP2C19 Supersomes, luciferin-H EGE luminescence, 30 min; inhibition, % at 5 µM; actives 21% (n = 96,000); AID 778;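 active means CYP2C19 inhibition above a set limit at 5 µM in the primary screen, cut at about 50% in these data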
PostGolgi ctrl – growth of the yeast control strain, post-Golgi counter-screen. efflux-deficient yeast background strain, growth absorbance A615, 16 h. inhibition, % at 10 µM. actives 5% (n = 98,000). AID 738
CYP2C9 activ – increases human cytochrome P450 2C9 activity; recombinant CYP2C9, luciferin-H conversion, luminescence; stronger effect = higher value; factor 1 = untreated enzyme, 0 = blocked; activation factor at 5 µM; actives 1.4% (n = 96,000); AID 1024;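 active means activation factor of 2 or more for CYP2C9 at a 5 µM dose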
Target sequence (P11712 whole entry, looked up): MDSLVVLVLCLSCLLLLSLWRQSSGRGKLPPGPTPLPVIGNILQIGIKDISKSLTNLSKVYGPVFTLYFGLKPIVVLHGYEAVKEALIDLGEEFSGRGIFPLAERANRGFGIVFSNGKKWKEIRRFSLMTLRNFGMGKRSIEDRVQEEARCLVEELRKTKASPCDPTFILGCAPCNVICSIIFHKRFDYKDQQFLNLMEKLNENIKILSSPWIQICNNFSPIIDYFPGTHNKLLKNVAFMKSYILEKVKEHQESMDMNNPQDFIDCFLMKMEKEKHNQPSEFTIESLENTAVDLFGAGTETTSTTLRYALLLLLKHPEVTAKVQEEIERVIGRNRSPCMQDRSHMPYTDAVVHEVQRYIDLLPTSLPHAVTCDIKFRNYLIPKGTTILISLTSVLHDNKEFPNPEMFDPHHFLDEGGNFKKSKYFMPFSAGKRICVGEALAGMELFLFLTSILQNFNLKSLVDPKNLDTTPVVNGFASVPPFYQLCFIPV
CYP2C9 inhib – human CYP2C9 inhibition; P11712; inhibition, % at 5 µM; actives 20% (n = 96,000); CYP2C9 Supersomes, luciferin-H conversion, luminescence;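 active means blocking of liver enzyme CYP2C9 beyond about 50% at 5 µM, limit read from the data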
CYP2C19 act – increases human CYP2C19 enzyme activity; P33261; recombinant CYP2C19, luciferin-H EGE luminescence; stronger effect = higher value; 0 = fully inhibited enzyme, 1 = untreated enzyme; activation factor at 5 µM; 96,000 tested, under 10 active; AID 1025;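 active means activation factor of at least 2 at 5 µM in the primary screen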
A number is an active result; . = inactive; / = not tested or not shown. Unless noted, no stated cut-off is given here; in the data, active means inhibition above about 30%; inactive means the rest.

SMILES	PostGolgi yeast	CYP2C19 inh	PostGolgi ctrl	CYP2C9 activ	CYP2C9 inhib	CYP2C19 act
O=C(Oc1c(CN2CCOCC2)cc(Cl)c2cccnc12)c1ccc(F)cc1	.	.	.	.	62	.
Cc1cc(C)c(C#N)c(N2CCN(Cc3ccccc3)CC2)n1	.	62	.	.	50	.
O=S(=O)(c1ccc(F)cc1)N1CN(Cc2ccco2)c2nc3ccccc3nc21	.	82	.	.	60	.
COc1ccc(C(=O)c2ccc(Cl)cc2Cl)cc1	.	.	.	.	.	.
CC1(C)CC(c2csc(N)n2)CCO1 (configuration not stated)	.	.	.	.	.	.
COc1cccc(-c2ccc(-c3noc(-c4cccs4)n3)c(OC)n2)c1	.	.	.	.	.	.
CCOc1ccc(N(CC(=O)NCC2CCCO2)S(=O)(=O)c2ccc(SC)cc2)cc1 (configuration not stated)	.	68	.	.	.	.
c1ccc2[nH]c(CSc3nnc(-c4ccncc4)o3)nc2c1	.	80	.	.	81	.
O=C(Nc1ccc(Nc2ccccc2)cc1)N1CCOCC1	.	.	.	.	.	.
Cn1c(CO)cnc1SCc1c(Cl)cccc1Cl	.	82	.	.	.	.
COc1ccc(C2=Nn3c(nnc3-c3ccco3)SC2)cc1	.	56.3	45.0	.	63.6	.
CN(C)c1ccc(CN2CCCCCC2)cc1	.	55	.	.	67	.
CN(C)c1nc(N)nc(CSc2n[nH]c(-c3ccccc3)n2)n1	.	.	.	.	.	.
CCOC(=O)c1cc(-c2ccccc2)n(CC(=O)O)c1C	.	.	.	.	71.8	.
CCC(OC(=O)c1ccco1)C(=O)NCc1ccc(C)cc1 (configuration not stated)	.	.	.	.	.	.
CCc1noc(C)c1C(=O)NCCc1ccc(OC)c(OC)c1	.	.	.	.	.	.
CCC(c1nnnn1CCOC)N1CCN(C(=O)c2ccco2)CC1 (configuration not stated)	.	.	.	.	.	.
COC(=O)CC1SCCNC1=O (configuration not stated)	.	.	.	.	.	.
COc1cccc(-c2nc(CS(=O)CC(=O)NCc3ccc4c(c3)OCO4)c(C)o2)c1 (configuration not stated)	.	77	.	.	76	.
O=[N+]([O-])c1ccc2c(c1)oc1ccccc12	.	.	.	.	.	.
COc1ccccc1NC(=O)c1ccc(Cl)c(S(=O)(=O)N2CCOCC2)c1	.	.	.	.	51	.
C=CCNc1ncnc2c1[nH]c1ccc(C)cc12	.	.	.	.	55.6	.
O=C(NCc1ccccc1)c1ccc(COCC(F)(F)F)o1	.	85	.	.	.	.
COc1ccccc1NC(=O)CN(C)S(=O)(=O)c1ccc(F)cc1	.	56	.	2.3	.	.
CCOC(=O)N1CCN(C(=O)c2c(-c3ccccc3)noc2C)CC1	.	.	.	.	.	.
SMILES	PostGolgi yeast	CYP2C19 inh	PostGolgi ctrl	CYP2C9 activ	CYP2C9 inhib	CYP2C19 act
O=C(NCCN1CCOCC1)c1cc2cc(Br)ccc2oc1=O	.	.	.	.	.	.
Brc1cccc(-c2nnc(SCc3nc4ccccc4[nH]3)o2)c1	.	.	.	.	.	.
COc1ccc2nc(NC(=O)CSc3nnnn3C3CCCCC3)sc2c1	.	.	44.6	.	.	.
CCN(CC)c1ccc(NC(=O)/C=C/c2cc(Br)ccc2OC)cc1	.	.	.	2.2	.	.
CC(C)=C1C2CCC1C1C(=O)N(c3nc(-c4ccc(F)cc4)c(C)s3)C(=O)C21 (configuration not stated)	.	.	.	.	.	.
CC(=O)Nc1ccc(SC(C)C(=O)NC(N)=O)cc1 (configuration not stated)	.	.	.	.	.	.
CCc1c(C)nc(SCC(=O)N2CCc3ccccc32)[nH]c1=O	.	.	.	.	.	.
O=C(CSc1nnc(-c2ccncc2)n1C1CCCCC1)Nc1cccc(O)c1	.	.	.	.	.	.
C=CCc1ccc(OCCCCN2CC(C)OC(C)C2)c(OC)c1 (configuration not stated)	97	.	43	.	.	.
